The list is not random: actives were taken first. Their share in the collection is about 2.1%.
PAX8 inh HTS = inhibitors of PAX8 transcriptional activity in RMG-I cells; RMG-I TPO-luciferase reporter, SteadyGlo, 24 h; inhibition, % at 12.6 µM; actives 1.2% (n = 360,000); AID 652154;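 active means mean replicate inhibition at least 60% with every replicate also reaching 60%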;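 further: luciferase light reporting Pax8 driven TPO promoter activity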
CF NFkB block = blocks PAF-induced NF-kB reporter in cystic fibrosis cells; KKLEB NF-kB-GFP reporter, GFP fluorescence overnight; inhibition, % at 5 µM; actives 0.86% (n = 360,000); AID 588850;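 active means at least 50% inhibition at 5 µM, scaled per plate between neutral and stimulator controls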;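 further: PAF is a Pseudomonas aeruginosa culture filtrate used as stimulus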
EWS-Fli inh = inhibitors of EWS/Fli oncoprotein transcriptional activity | A673 NR0B1-luciferase reporter, viability-normalised | inhibition, % at 12.6 µM | actives 0.67% (n = 350,000) | AID 651661;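 active means mean inhibition of at least 50% after viability correction, with every replicate also passing that limit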;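 further: firefly luciferase signal divided by Alamar Blue viability fluorescence both relative to DMSO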
HIF-2a block = HIF-2a inhibition. 786-0 RCC cells HIF-2a reporter, luciferase luminescence, overnight. inhibition, % at 18.8 µM. actives 0.72% (n = 360,000). AID 624352;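 active means inhibition of the luminescence signal of 40% or more relative to plate controls, in a single-dose primary screen at 18.75 µM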
KKLEB cytotox = reduces viability of KKLEB cystic fibrosis airway cells | actives 0.36% (n = 360,000) | activity change (cytotoxicity), % at 5 µM | KKLEB CF airway cells viability, ATPlite luminescence, overnight; stronger effect = lower value; cells stimulated with P. aeruginosa culture filtrate;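 active means corrected activity change at or below -50% at 5 µM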
Hits are given with their value; i = inactive; ? = inconclusive; nt = no result shown.

SMILES | PAX8 inh HTS | CF NFkB block | EWS-Fli inh | HIF-2a block | KKLEB cytotox
CN(C)/C=N/C1=C(C#N)C(c2cccs2)c2ccc3ccccc3c2O1 (stereo unspecified) | i | i | 54 | i | i
COc1ccc(C(=O)Nc2ccc(Oc3nc(C)nc4sc(-c5ccccc5)cc34)cc2)cc1OC | i | i | nt | i | -53.3
COc1ccc(S(=O)(=O)Nc2ccc3c(c2)C(=O)N([C@@H](C)CO)C[C@H](C)[C@@H](CN(C)Cc2ccc(C(F)(F)F)cc2)OCCCC[C@@H](C)O3)cc1 | 110 | nt | i | nt | nt
COc1cc(C(=O)O/N=C(\N)Cc2ccc([N+](=O)[O-])cc2)cc(OC)c1OC | i | i | i | i | i
COc1ccc(CN(C)C[C@H]2OCCCC[C@H](C)Oc3ccc(NC(=O)Nc4ccc(C(F)(F)F)cc4)cc3C(=O)N([C@@H](C)CO)C[C@H]2C)cc1 | 106 | nt | 67 | nt | nt
Cc1ccc(OCC(=O)c2cc(C)c(C)cc2C)c([N+](=O)[O-])n1 | nt | i | nt | i | i
O=C(C[n+]1cc(-c2ccccc2)n2c1CCC2)c1cccs1 | i | i | i | i | i
Cc1cccc2sc(NNC(=O)c3ccc(S(=O)(=O)N4CCc5ccccc5C4)cc3)nc12 | 77 | i | i | i | i
CS(=O)(=O)c1ccc(C(=O)NCCN2C(=O)S/C(=C\c3cccnc3)C2=O)cc1[N+](=O)[O-] | i | 78 | 64 | i | -68
Nc1ncnc2c(C3OC(CO)C(O)C3O)scc12 (stereo unspecified) | 114 | i | i | 50 | i
CNC(=O)c1ccc(-c2cc3onc(-c4ccccc4)c3c(=O)n2C)cc1 | i | i | i | i | i
CC1=Nc2ccccc2/C1=C/c1sc(=S)n(-c2cccc(C(=O)O)c2)c1O | i | i | i | 41.0 | i
Cc1nc2ccccc2n1/N=C/c1ccc([N+](=O)[O-])s1 | 62.2 | i | i | i | i
C=CC(=O)Nc1cccc(Oc2ccnc3[nH]ccc23)c1 | nt | i | nt | i | i
CC(C)N(C(=O)[C@H]1C[C@H](CC(=O)NCC23CC4CC(CC(C4)C2)C3)C(=O)N2CCc3c([nH]c4ccc(Cl)cc34)[C@]12C)C(C)C | 67 | i | i | i | i
Cn1nc([N+](=O)[O-])nc1S(C)(=O)=O | ? | 70 | i | i | i
COc1ccc(OC)c(Nc2c3ccccc3nc3ccccc23)c1 | i | i | i | i | i
COCC(=O)Nc1ccc2c(c1)C(=O)N(C)C[C@@H](OC)[C@@H](C)CN(Cc1ccncc1)[C@H](C)CO2 | i | nt | i | nt | nt
Cc1noc(C)c1S(=O)(=O)Nc1ccc2c(c1)C(=O)N([C@H](C)CO)C[C@H](C)[C@@H](CN(C)S(=O)(=O)c1ccccc1)OCCCC[C@@H](C)O2 | i | nt | i | nt | nt
COCC(=O)Nc1ccc2c(c1)[C@H]1C[C@@H](CC(=O)N3CCc4ccccc4C3)O[C@@H](CO)[C@H]1O2 | nt | nt | i | nt | nt
N/C(=N\OC(=O)c1ccc(Cl)cc1Cl)c1ccccn1 | 77 | i | nt | i | -68
CC1=NN(c2ccc(C)c(C)c2)C(=O)/C1=C\C=C\c1ccc([N+](=O)[O-])o1 | 70 | i | 67 | i | i
Nc1nnc(-c2ccco2)s1 | nt | i | nt | i | i
Cc1ccc(C(=O)OCC(=O)c2cc(C)n(CC3CCCO3)c2C)cc1 (stereo unspecified) | i | i | i | i | i
CO[C@@H]1CN(C)C(=O)c2cc(NC(=O)C3CC3)ccc2OC[C@@H](C)N(C(=O)C2CCOCC2)C[C@H]1C | i | nt | i | nt | nt
Cc1ccccc1-c1ccc(C2[C@@H]3CN(C(=O)NC4CCCCC4)C[C@H]2N3)cc1 (stereo partly specified) | i | nt | i | nt | nt
CCc1ccc(-c2cc(C)no2)cc1S(=O)(=O)NCCN1CCC(C)CC1 | i | i | i | i | i
COCC#Cc1cnc2c(c1)C(=O)N([C@H](C)CO)C[C@@H](C)[C@H](CN(C)Cc1ccc(-c3ccccc3)cc1)O2 | nt | nt | i | nt | nt
N#C[C@@H]1[C@@H](c2ccc(C#Cc3ccccc3F)cc2)[C@H](CO)N1C(=O)C1CCCCC1 | 81.5 | nt | i | nt | nt
